Test results published in PubChem BioAssay (NCI).
The panel holds about 83,000 compounds, 20% with a hit somewhere; the sample as a whole holds those more often.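 Percent growth is the endpoint: 0 to 100 indicates growth inhibition (40 means 60% inhibition), 0 means no net growth, and negative values indicate cell death.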 Unmarked numbers belong to inactive results. Activity calls are given as the source filed them. Rule for the calls: active = growth percent below 10; inactive = the rest.

What was measured:
Assay in all cases: NCI-60 one-dose screen, 48 h (100 = growth as untreated, 0 = no growth, -100 = all killed)
[1] = system: HCT-15 colon; conditions: 10 µM unless noted
[2] = system: HT29 colon; conditions: 10 µM unless noted
[3] = system: SNB-75 CNS; conditions: 10 µM unless noted
[4] = system: SNB-19 CNS; conditions: 10 µM unless noted
[5] = system: U251 CNS; conditions: 10 µM unless noted
[6] = system: PC-3 prostate; conditions: 10 µM unless noted
[7] = system: SK-MEL-5 melanoma; conditions: 10 µM unless noted
[8] = system: UACC-62 melanoma; conditions: 10 µM unless noted
[9] = system: LOX IMVI melanoma; conditions: 10 µM
[10] = system: SK-MEL-28 melanoma; conditions: 10 µM unless noted
[11] = system: EKVX NSCLC; conditions: 10 µM unless noted
[12] = system: SN12C renal; conditions: 10 µM unless noted
[13] = system: UO-31 renal; conditions: 10 µM unless noted
[14] = system: TK-10 renal; conditions: 10 µM unless noted
[15] = system: ACHN renal; conditions: 10 µM unless noted
[16] = system: CAKI-1 renal; conditions: 10 µM unless noted
[17] = system: A498 renal; conditions: 10 µM unless noted
[18] = system: CCRF-CEM leukemia; conditions: 10 µM unless noted
[19] = system: MOLT-4 leukemia; conditions: 10 µM unless noted
[20] = system: SK-MEL-2 melanoma; conditions: 10 µM unless noted

SMILES	growth [1]	growth [2]	growth [3]	growth [4]	growth [5]	growth [6]	growth [7]	growth [8]	growth [9]	growth [10]	growth [11]	growth [12]	growth [13]	growth [14]	growth [15]	growth [16]	growth [17]	growth [18]	growth [19]	growth [20]
CN(C)c1nc(NCCNS(=O)(=O)c2ccc(C3=Nc4c(N)nc(N)nc4NC(c4ccc(Cl)cc4)C3)cc2)nc(Nc2ccc(F)cc2)n1 (stereo unspecified)	32%	-41.4% (active)	53.2%	34.5%	27.5%	31.3%	-48.7% (active)	25.6%	-56.4% (active)	38.9%	43.3%	47.1%	81.1%	79.6%	73.8%	72.4%	76.5%	14%	7.27% (active)	
COc1ccc(C2CC(c3ccc(S(=O)(=O)NCCNc4nc(Nc5ccc(F)cc5)nc(N(C)C)n4)cc3)=Nc3c(N)nc(N)nc3N2)cc1 (stereo unspecified)	82.7%	63.4%	92.7%	76.3%	64.5%	53.7%	71.7%	81.6%	65.1%	85.5%	87.9%	81.1%	86.2%		92.7%	88.1%	93.6%	36.2%	20.6%	107%
C#CCOc1ccc(/C=N/Nc2nc(-c3cc4cc(Br)ccc4oc3=O)cs2)cc1OC	85.4%	36.1%	84.5%	49.6%	12.5%	74.2%	87.1%	57.5%	49.5%	78.2%	78.9%	72.8%	89.7%	102%	71%	67.9%	50.1%	100%	92.8%	
COc1ccc(NC(=O)[C@@H](N)Cc2ccccc2)cc1C(=O)Nc1cccc(C2CC(=O)c3c(cc(OC)c(OC)c3OC)O2)c1 (stereo partly specified)	37.7%	73.4%	108%	79%	60.2%	38.8%	46.5%	49.7%	25.1%	73.2%	72.9%	56.4%	33.8%	94.8%	54.2%	54.1%	96.3%	15%	19.5%	77.9%
COc1ccc(Cc2nn(CC(=O)N/N=C/c3ccc(F)cc3)c(=O)c3c(C)noc23)cc1	67.2%	74%	-17.4% (active)	20.1%	17.8%	35.9%	82.2%	44.4%	29.5%	35.9%	29.8%	-0.271% (active)	-48% (active)	-3.12% (active)	-39.4% (active)	10.2%	-57.5% (active)	70.4%	92.6%	70.5%
O=C(COc1ccc(NC(=O)Nc2ccccc2)cc1)N=Nc1c(O)[nH]c2ccc([N+](=O)[O-])cc12	103%	6.92% (active)	7.51% (active)	0.584% (active)	-72.8% (active)	2.22% (active)	28.4%	16%		-43.9% (active)	73.5%	9.08% (active)	80.2%	116%	96.2%	78.4%	133%	18.4%	3.7% (active)	-69.2% (active)
Cn1cc(-c2cc3nc(-c4c[nH]c5ccc(Br)cc45)cc(N)n3n2)c2ccccc21	-85.2% (active)	-83.1% (active)	-64.5% (active)	-68.1% (active)	-89.9% (active)	-77.3% (active)	-77.8% (active)	-70.3% (active)	-85.1% (active)	-96.6% (active)	-79.4% (active)	-73% (active)	-97.7% (active)		-98.4% (active)	-87.8% (active)	-25% (active)	-19.6% (active)	-33.8% (active)	-86.5% (active)
C=CC(=O)Nc1ccc(C)c(Oc2ccc(Cl)cc2)c1	49.7%	60.2%	-8.04% (active)	38%	36.5%	56%	53%	41.6%	27.8%	72%	62.6%	45.3%	24.4%	74%	65.4%	61.7%	58.5%	57.9%	45.3%	
COc1cc2c3c(n(CCCN4CCC[C@@H]4CO)c(=O)c2cc1OC)-c1cc2c(cc1C3=O)OCO2	-90.9% (active)	-95.2% (active)	-83.4% (active)	-90.1% (active)	-95.1% (active)	-17.8% (active)	-90.8% (active)	11.7%	-98.7% (active)	-92.1% (active)	-70.6% (active)	-91.7% (active)	-92.5% (active)		-100% (active)	-94.6% (active)	93.8%	6.04% (active)	5.36% (active)	120%
CC1=C(C(=O)OCc2ccccc2)C(c2ccc(-n3cncn3)cc2)n2c(nc3ccccc32)N1 (stereo unspecified)	33.1%	24.7%	47.9%	66.9%	63.4%	43.3%	39.7%	16.2%		66.5%	48.4%	72.9%	51.6%	89.7%	51.3%	42.8%	79.8%	16.1%	36.6%	80.6%
CCOc1ccc(-c2c(C#N)c(-c3ccc(Cl)cc3)nc3n[nH]c(-c4ccc(Cl)cc4)c23)cc1OC	19.6%	34.2%	58.5%	77%	62.9%	28%	28.2%	68.5%		60.2%	26.6%	69.2%	33.2%	90%	53.4%	53.1%	114%	33.7%	-3.16% (active)	64%
O=C(Nc1cccc(-n2cnc3cc(-c4ccc(O)cc4)ccc32)c1)C1CC1	11.9%	8.01% (active)	-5.51% (active)	32.9%	9.54% (active)	47%	7.19% (active)	38.5%		54.3%	44.4%	24.9%	23.4%	67.4%	15.4%	26.2%	78.2%	25.6%	12.7%	58.4%
N#Cc1ccc(/C=N/NC(=O)c2[nH]c3ccc(Br)cc3c2-c2ccccc2)o1	8.65% (active)	-15.3% (active)	5.21% (active)	34.5%	6.89% (active)	13.1%	-65.5% (active)	15.2%		27.4%	12.9%	5.87% (active)	24.8%	27.8%	8.88% (active)	26.9%	78.1%	-3.51% (active)	1.36% (active)	22.9%
C=C1CC[C@@H]2[C@]3(C)COC(c4cn(-c5ccccc5)nc4-c4cccc([N+](=O)[O-])c4)O[C@@H]3CC[C@@]2(C)[C@@H]1C/C=C1/C(=O)OC[C@H]1O (stereo partly specified)	-74.2% (active)	-59.7% (active)	109%	23.5%	-73.9% (active)	16.5%	-99.6% (active)	-71.7% (active)		-47.9% (active)	-0.625% (active)	3.71% (active)	12.2%	36.9%	-74.5% (active)	38.7%	105%	-1.81% (active)	-3.81% (active)	-45.2% (active)
O=S(=O)(Nc1cccc(-n2cnc3cc(-c4ccc(O)cc4)ccc32)c1)C1CC1	27.2%	16.7%	-22.3% (active)	37.7%	17.6%	40%	12.6%	34.5%		43.6%	46.4%	34.8%	21%	65%	21.3%	18.9%	30.6%	23.6%	13.7%	51.7%
O=C(O)c1cccc(-c2ccc(/C=N/NC(=O)c3[nH]c4ccc(Br)cc4c3-c3ccccc3)s2)c1	17.4%	69%	29.6%	26.2%	27%	56.9%	30.1%	19.5%		44.2%	35.2%	57.5%	47.9%	86.8%	44.1%	74.7%	100%	31%	45.3%	26.3%
